In the library only some 32% were active in any assay of this set; here they are far more common.
CYP2C19 inh – inhibitors of human CYP2C19; P33261; CYP2C19 Supersomes, luciferin-H EGE luminescence, 30 min; inhibition, % at 5 µM; 96,000 tested, 21% active; AID 778;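 active means CYP2C19 inhibition above a set limit at 5 µM in the primary screen, cut at about 50% in these data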
Target sequence (P33261 whole entry, looked up): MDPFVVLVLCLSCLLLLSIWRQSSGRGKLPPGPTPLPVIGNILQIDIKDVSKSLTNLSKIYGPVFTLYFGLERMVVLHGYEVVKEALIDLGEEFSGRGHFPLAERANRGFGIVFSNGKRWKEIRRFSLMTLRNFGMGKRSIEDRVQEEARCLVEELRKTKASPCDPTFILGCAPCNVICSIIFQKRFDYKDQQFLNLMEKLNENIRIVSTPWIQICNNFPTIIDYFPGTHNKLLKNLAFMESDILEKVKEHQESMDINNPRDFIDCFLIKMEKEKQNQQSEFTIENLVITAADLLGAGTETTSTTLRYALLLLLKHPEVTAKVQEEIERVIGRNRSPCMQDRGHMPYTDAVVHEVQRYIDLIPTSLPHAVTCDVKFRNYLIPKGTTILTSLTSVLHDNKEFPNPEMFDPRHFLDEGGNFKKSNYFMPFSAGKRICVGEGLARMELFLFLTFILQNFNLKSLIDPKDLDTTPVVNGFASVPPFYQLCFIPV
CYP2C19 activ – cytochrome P450 2C19 (human) activation; activation factor at 5 µM; AID 1025; P33261; recombinant CYP2C19, luciferin-H EGE luminescence; hits give high values; 0 = fully inhibited enzyme, 1 = untreated enzyme; 96,000 tested, under 10 active;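 active means activation factor of at least 2 at 5 µM in the primary screen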
CYP2C9 inh – human CYP2C9 inhibition; P11712; CYP2C9 Supersomes, luciferin-H conversion, luminescence; inhibition, % at 5 µM; 96,000 tested, 20% active; AID 777;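 active means blocking of liver enzyme CYP2C9 beyond about 50% at 5 µM, limit read from the data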
PostGolgi ctrl – inhibits growth of the yeast control strain | efflux-deficient yeast background strain, growth absorbance A615, 16 h | inhibition, % at 10 µM | 98,000 tested, 5% active
CYP2C9 activ – CYP2C9 (human) activation | P11712 | activation factor at 5 µM | recombinant CYP2C9, luciferin-H conversion, luminescence; hits give high values; factor 1 = untreated enzyme, 0 = blocked | AID 1024 | 96,000 tested, 1.4% active;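 active means activation factor of 2 or more for CYP2C9 at a 5 µM dose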
PostGolgi yeast – growth inhibition of a yeast mutant, post-Golgi transport screen; 98,000 tested, 0.9% active; inhibition, % at 10 µM; AID 739; post-Golgi transport phenotypic cell assay;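 further: yeast cells grown in 1536-well plates; yeast grown about 18 h at 30C before absorbance read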
Numbers stand for hits; i = inactive; nt = not tested or not shown. Unless noted, no stated cut-off is given here; in the data, active means inhibition above about 30%; inactive means the rest.

SMILES	CYP2C19 inh	CYP2C19 activ	CYP2C9 inh	PostGolgi ctrl	CYP2C9 activ	PostGolgi yeast
O=S(=O)(/C=C/c1ccccc1)c1ccccc1	91	i	i	i	4.1	i
Cc1ccc(CNC(=O)c2ccc(N3CCCC3=O)cc2)cc1	i	i	i	i	i	i
C=C(C)CSc1nc(N)c(C#N)c(-c2ccc(C)cc2)c1C#N	i	i	50.0	i	i	i
CCOC(=O)c1c(C2CC2)csc1NC(C)=O	i	i	i	i	i	i
COc1cccc(S(=O)(=O)Nc2ccc(C(=O)N3CCOCC3)cc2)c1	i	i	i	i	i	i
Cc1cc(=O)oc2cc(OCC(=O)N3CCCC(C)C3)ccc12 (stereo not given)	i	i	i	i	i	i
CC1(C)Cc2ccccc2-c2nc(NCCO)n(-c3ccccc3)c(=O)c21	61	i	i	i	i	i
CN(Cc1ccccc1)C(=O)c1cc2ccccc2o1	94	i	i	i	i	i
COc1ccccc1NC(=S)NNC(=O)c1nn(C)c(C)c1Cl	i	i	i	i	i	i
CCn1c(N)c(C(=O)Nc2ccccc2C(=O)OC)sc1=S	i	i	i	i	i	i
CN1CCN(c2ccccc2NC(=O)c2cccc(OCc3ccccc3)c2)CC1	i	i	52	i	i	i
Clc1ccc(OCCN2CCN(c3ncnc4sccc34)CC2)cc1	84	i	56	33	i	i
Cc1ccccc1NC(=O)c1cnc2ccccn2c1=O	i	i	i	i	i	i
CC(C)OC(=O)c1cccnc1SCc1cc(=O)n2ccccc2n1	i	i	52	i	i	30
CCOc1ccc(C2C(C#N)=C(N)Oc3cc(C)n(CCN(C)C)c(=O)c32)cc1OCC (stereo not given)	i	i	i	i	i	i
O=C(CCC(=O)OCC(=O)c1ccccc1)Nc1cccc2cccnc12	i	i	i	i	i	i
O=C(N/C(=C\c1ccc(Br)cc1)c1nc2ccccc2[nH]1)c1ccco1	i	i	i	i	i	i
COCC(=O)Nc1cc([N+](=O)[O-])ccc1C	i	i	i	i	i	i
CC1CCCCC1NC(=O)c1ccc(N2CCCC2=O)cc1 (stereo not given)	i	i	i	33.3	i	i
CC(C)(C)c1nc(SCC(=O)Nc2nc3c(s2)CCCC3)c2ccccc2n1	i	i	i	34	i	i
COc1ccc(NC(=O)C2CCN(C(=O)c3ccc(OC)cc3)CC2)cc1	i	i	i	i	i	i
COc1cccc(-c2noc(C(C)n3nc(C)c([N+](=O)[O-])c3C)n2)c1 (stereo not given)	i	i	54.9	i	i	i
CCOc1ccc(N/C(=C(/C(Cl)=C(Cl)Cl)[N+](=O)[O-])n2cncn2)cc1	61	i	68	i	i	i
O=C(Nc1cc(C(F)(F)F)ccc1N1CCOCC1)c1cccc(F)c1	83	i	i	i	i	i
CCn1c2ccccc2c2cc(NC(=O)CSc3nnc(-c4cccc(F)c4)o3)ccc21	90.8	i	69.5	i	i	i
SMILES	CYP2C19 inh	CYP2C19 activ	CYP2C9 inh	PostGolgi ctrl	CYP2C9 activ	PostGolgi yeast
CCOc1ccc(C2Nc3ccc4ccccc4c3-c3c2c(=O)oc2ccccc32)cc1 (stereo not given)	52	i	84	i	i	i
COC(=O)C(C)NC(=O)C12CC3CC(CC(C3)C1)C2 (stereo not given)	i	i	i	i	i	i
O=C(Nc1ccc(F)cc1)c1cc(S(=O)(=O)N2CCCCC2)cs1	i	i	i	i	i	i
O=C(Nc1ccc(CN2CCOCC2)cc1)c1cccs1	i	i	i	i	i	i
Cc1ccccc1N/C(SCc1ccc(Cl)cc1)=C(/C#N)C(=O)NCc1ccco1	85	i	55	i	i	i
CCC(Cc1ccccc1)NC(=O)C1CCC(CNc2c(N3CCCC3)c(=O)c2=O)CC1 (stereo not given)	i	i	i	i	i	i
O=C(OCCCN=C1NS(=O)(=O)c2ccccc21)c1ccc(F)cc1	i	i	i	i	i	i
Cc1cc(S(=O)(=O)N2CCCC2)ccc1OCC(=O)N1CCOCC1	i	i	i	i	i	i
COc1ccc(S(=O)(=O)N2CC(C)N(S(=O)(=O)c3ccc(OC)cc3)CC2C)cc1 (stereo not given)	i	i	i	nt	i	nt
COC(=O)c1cc(-c2ccccc2)n(CC(=O)O)c1C	i	i	i	i	i	i
COc1cc(C2NC(=O)NC(C)=C2C(=O)OC2CCCCC2)cc(Br)c1O (stereo not given)	79.4	i	95.7	nt	i	nt
COc1ccc(NC(=O)C(C)Oc2ccc(/C(C)=N\O)cc2)cc1 (stereo not given)	80.7	i	65.9	i	i	i
O=C(O)c1cc(S(=O)(=O)NCc2ccco2)c(Cl)cc1Cl	i	i	i	i	i	i
COc1cccc(C2CC(c3cccc(OC)c3)n3nc(N)nc3N2)c1 (stereo not given)	i	i	i	i	i	i
O=C(c1ccc2c(c1)OCCO2)C1CCN(C(=O)c2ccc(F)cc2)CC1	72.5	i	50.3	i	i	i
COc1ccccc1N1CCN(c2nc3c(C)cccn3c(=O)c2C=O)CC1	69	i	i	i	i	i
NS(=O)(=O)c1ccc(Nc2nc(-c3ccc4ccccc4c3)cs2)cc1	i	i	i	42	i	i
CC(=O)NC(=O)c1nnn(Cc2ccccc2)c1NC(C)=O	i	i	i	i	i	i
CN(C)C(CNC(=O)CN1C(=O)NC2(CCc3ccccc32)C1=O)c1ccco1 (stereo not given)	i	i	i	i	i	i
COc1cccc(-c2cc(C(=O)Nc3cccc(O)c3)no2)c1	i	i	i	i	2.3	i
Cc1ccc(S(=O)(=O)Cc2ccc(C(=O)N3CCN(c4ccccn4)CC3)o2)cc1	i	i	69.6	i	i	i
CC(C)(C)NC(=O)NC(=O)COC(=O)C1=COCCO1	i	i	i	i	i	i
CCOC(=O)C1CCN(c2c(NC3CCCc4ccccc43)c(=O)c2=O)CC1 (stereo not given)	i	i	i	i	i	i
COCCN(C(=O)c1cccc(OC)c1)c1nnc(-c2ccncc2)s1	100	i	80	i	i	i
Cc1ccc(C)n1N1C(=O)/C(=C\c2ccc(Cl)cc2)SC1=S	i	i	i	39	i	40
SMILES	CYP2C19 inh	CYP2C19 activ	CYP2C9 inh	PostGolgi ctrl	CYP2C9 activ	PostGolgi yeast
COc1ccc(S(=O)(=O)Nc2cc3c4c(oc3c3ccccc23)CCCC4=O)cc1	i	i	82.5	45.4	i	i
CC(=O)Nc1cccc(C(=O)N2CCN(Cc3ccccc3)CC2)c1	96	i	i	i	i	i
COc1ccc(CNc2nc3c(c(=O)n(Cc4ccc(Cl)cc4)c(=O)n3C)n2C)cc1	i	i	i	i	i	i
NNC(=O)CNC(c1ccccc1)c1cc(Br)ccc1NC(=O)c1ccccc1Br (stereo not given)	i	i	58	i	i	i
COc1ccc(N(CC(=O)NCc2ccccc2)S(=O)(=O)c2c(C)nn(C)c2C)cc1	85	i	i	i	i	i
COCC(=O)N1CCC(n2nnc3cc(F)ccc32)CC1	i	i	i	i	i	i
Cc1cccc(C)c1OCC(=O)Nn1c(C)nc2ccccc2c1=O	i	i	63.9	i	i	i
CCC(NS(=O)(=O)c1ccc(OC)cc1)C(=O)O (stereo not given)	i	i	i	i	i	i
